Experimental data published in ChEMBL document CHEMBL3988442, “University of Dundee, Small-Polar-MMV Screening Library” (2021).
Hit rate of the full screen: of about 38,000 compounds, about 1,200 (3.2%) showed an effect of 50% or more. The median lay at about -58%. The full list was thinned out, with strong results kept by preference.

Test system: Plasmodium falciparum
Assay: Calibr Malaria Delayed Death Assay SOP
Format: functional, organism-based
Set-up: scale not given: in the data most compounds retested in dose-response had high values
Conditions: concentration 4.99e-06 (unit not given; other assays of the set use mol/L)

Structure (SMILES)	Percent Effect [%]
CCC(=O)NCC(=O)NCc1cc(Br)ccc1OC(F)F	4.46
CSCC(=O)N(Cc1ccccn1)Cc1ccccc1C	-232.7
COc1ccc(F)c(CN2CCCC(O)(CNCc3ccon3)C2=O)c1 (centres undefined)	-23.9
c1ccc(C2CN(C3CC3)CC3(CCN(Cc4ncc[nH]4)CC3)C2)cc1 (centres undefined)	35.37
Cc1nc(CCN)cc(N(C)Cc2nc3ccc(F)cc3[nH]2)n1	-113.9
Cc1ccc(F)cc1CC(=O)N1CC[C@@]2(O)CCNC[C@H]2C1	-30.21
COC(=O)CC(C1=Cc2ccccc2OC1)c1oc(C)cc(=O)c1O (centres undefined)	-54.1
Cc1nccn1CCCC(=O)N1CCC2(CCC(=O)N(C(C)C)C2)CC1	-32.26
Cc1nnc(N2CC[C@H](OCC3CC3)[C@@H](Cc3ccccc3)C2)s1.O=C(O)C(F)(F)F	-5.425
CN(Cc1cccc(C#N)c1)c1ncc(C(N)=O)cc1Cl	-70.4
Cc1nc(C)c(C(=O)N2CCN(CCOc3ccccc3C)CC2)o1	-41.56
CCn1ccnc1CN1CCCC(CO)(CCCc2ccccc2)C1 (centres undefined)	5.561
Cc1cccc(NC(=O)C(C)Oc2ccc3c(c2)OCO3)n1 (centres undefined)	-110.7
COc1ccc(C(C(=O)O)N(C)CCN2CCOCC2)c(C)c1 (centres undefined)	-92.34
Cc1nn2cccnc2c1C(=O)N1CCCC(n2cccn2)C1 (centres undefined)	-26.13
NC(=O)CN(Cc1ccc(Br)cc1)C(=O)c1cccnc1	-140.6
CC(NCC1CCN(CCO)CC1)c1cccnc1 (centres undefined)	-40.75
Cn1ncc2c(NC3CCCN(C(=O)C4CC4)C3)nc(C(C)(C)C)nc21 (centres undefined)	-80.8
CC(c1nc(C2CC2)no1)N1CCN(CCN2CCCC2=O)CC1 (centres undefined)	-34.43
CNC(=O)CN1CCC(OCc2ccc(Cl)c(Cl)c2)CC1	0.3675
COc1cc(F)ccc1C(C(=O)O)N(C)CCN1CCCC1 (centres undefined)	71.25
CCC(CNC(=O)c1cc(OC)ccc1Br)N1CCc2ccccc2C1 (centres undefined)	0.2059
CNC(=O)NCC1CCC2(CCN(C(=O)c3ccccn3)CC2)CO1.O=C(O)C(F)(F)F (centres undefined)	-170.4
CCn1c(C)nnc1Sc1nn2cc(C)nc2s1	-124.9
O=C(O)C(F)(F)F.c1ccc(NC[C@@H]2CCC[C@@H]3CN(Cc4cccnc4)C[C@@H]32)nc1	75.01
COc1ccc(Br)cc1CC(=O)N1CCCC1	-142.1

Structure (SMILES)	Percent Effect [%]
Cc1cc(CN(C)C2CCCN(c3cccnn3)C2)no1 (centres undefined)	-12.48
Cc1cnn(CC2CCCN2Cc2nnc(C)o2)c1 (centres undefined)	-118.7
Cc1ccc2c(c1)C1(CCNCC1)CC2NC1CC1.Cl.Cl (centres undefined)	73.32
Cc1nc(N)ccc1CC1COc2ccccc2C1 (centres undefined)	39.32
Cc1sc2nc(C(F)(F)F)nc(N3CCN(S(C)(=O)=O)CC3)c2c1C	-77.64
COc1ccc(CN2CCC(O)(CN3CCCCC3)C2)c(C)c1 (centres undefined)	66.37
COc1ccc(CN2C[C@@H](CN(C)C)[C@@H](CO)C2)c(Cl)c1OC	-21.55
COCCN(CCOC)Cc1c(C)nc2ccccc2c1O	-60.42
C=C(C)CN(CC)C(=O)c1cc(F)ccc1N1CCN(C)CC1	-6.643
CN1CCC/C1=N\S(=O)(=O)c1ccc(NC(=O)c2ccsc2)cc1	-6.415
O=C(Nc1cccnc1-n1cc(Cl)cn1)C1CCCCC1	-29.97
CC(C(=O)NC1CC1)S(=O)(=O)Cc1csc(-c2cccs2)n1 (centres undefined)	-95.03
Cc1ccccc1-c1noc(CN2CCn3c(nnc3C3CC3)C2)n1	50.31
O=C(C1CC(=O)N(c2n[nH]c3cc(Br)ccc23)C1)N1CCSCC1 (centres undefined)	-122.2
O=C(C1CCCCC1)N1CCC(c2n[nH]c3nccnc23)CC1	-76.32
O=S(=O)(Cc1ccc(F)cc1)NCCc1nnc2n1CCC2	-62.4
O=S(=O)(NCC1CCN(CCN2CCOCC2)C1)c1ccccc1F (centres undefined)	-18.99
Cn1cc(CN2CCC3(CC2)CC(Nc2nccs2)CO3)cn1.O=C(O)C(F)(F)F (centres undefined)	-11.64
Cc1cc(-c2cnn(CCNC(=O)Cc3ccccn3)c2C2CC2)on1	-41.77
Cc1ccc2c(c1)C(N(C)C)CC21CCN(CCO)CC1.O=C(O)C(F)(F)F.O=C(O)C(F)(F)F (centres undefined)	74.01
CN(C)CCCNC(=O)c1nc(Cc2c(Cl)cccc2Cl)no1	-74.09
COc1cccc(CN2CCCCCC2c2cccs2)c1OC (centres undefined)	-76.96
Cc1cc(C2CCCN(CC(=O)N3CCCc4ccccc43)C2)n[nH]1 (centres undefined)	-11.77
Cc1cccc(CN2C[C@@H]3CCCO[C@@H]3[C@H](NS(C)(=O)=O)C2)n1	-67.26
COCCN1CCc2ncnc(OC(C)C)c2CC1.O=C(O)C(F)(F)F	-76.73
O=C(CN(Cc1ccco1)C1CC1)Nc1ccc(Br)cn1	-177.6

Structure (SMILES)	Percent Effect [%]
Cc1cccc(NC(=O)c2[nH]nc(C(C)C)c2Br)n1	55.91
COc1ccccc1OC1CN(C(=O)C(c2ccc(F)cc2)N(C)C)C1 (centres undefined)	0.4692
Cn1ccnc1NC[C@@H]1CCC[C@@H]2CN(Cc3nccs3)C[C@@H]21.O=C(O)C(F)(F)F	-64.87
CC(C)c1nc(CNC2CCCN(c3cccnn3)C2)no1 (centres undefined)	-23.44
C[C@]1(O)CN(Cc2ccc(C(=O)O)cc2)CC[C@@H]1Oc1cccc(F)c1	-93.08
COc1cc(C(=O)NS(=O)(=O)c2cc(Cl)sc2Cl)ccc1OC(F)F	-57.9
Cc1nc(C2CCNCC2)cc(N2CCOc3ccccc3C2)n1	46.26
Cc1nccc(CN2CC[C@H](Oc3cccc(F)c3)[C@@](C)(O)C2)n1	-32.63
Cc1cccc(NC(=O)C2CSc3ncc(C)c(=O)n3C2)n1 (centres undefined)	-106.9
CN(C)Cc1ccccc1CN(C)c1ncnc2[nH]ccc12	27.74
CCc1oc(C(=O)N[C@@H]2c3ccccc3C[C@@H]2O)cc1CN1CCCC1	-27.56
CCC(CNS(C)(=O)=O)Oc1ccccc1C (centres undefined)	-141.4
Cc1c(C)n(Cc2ccccn2)c2nc3c(c(N)c12)CCCCC3	22.61
Cn1nccc1-c1nnn2c1COC(CNCc1nccs1)C2.O=C(O)C(F)(F)F (centres undefined)	-38.88
CN(Cc1cc(Br)cs1)Cc1nnsc1Cl	-124.6
O=C(C1CCC1)N1CCCC(c2cccc(-n3ccnc3)n2)C1 (centres undefined)	-55.02
COCCN1C[C@H]2[C@@H](C1)N(Cc1cnn(C)c1)CC[C@H]2OC.O=C(O)C(F)(F)F.O=C(O)C(F)(F)F	-59.33
Cc1ccc(N2CCC3(CCN(C(=O)c4ccsc4)CC3)C2)nn1	-9.92
O=C(NCCSc1ccccc1F)NCc1cccnc1	-28.43
CC(=O)Nc1ccc(CNCC(O)c2ccccc2)cc1 (centres undefined)	6.789
COC1CCN(CCNC(=O)NCC(C)c2cccc(C)c2)CC1 (centres undefined)	54
Cc1ccc(C2(CN(C)Cc3sccc3C)CCNCC2)nc1	76.73
Cc1cc(NCCC(=O)NC2CCCCC2)nc(-c2ccncc2)n1	-22.05
O=C(COCC(=O)N(c1ccccc1)c1ccccc1)N1CCCCC1	-158.5
O=C(CCc1cc2n(n1)CCCN(CCc1ccccc1)C2)NC1CC1	-74.1
CC(c1ccc(S(C)(=O)=O)cc1)N(C)C(=O)c1ccccc1I (centres undefined)	-43.05

Structure (SMILES)	Percent Effect [%]
COc1ccc(F)cc1CN1CCCC1Cn1nc(C)nc1C (centres undefined)	-22.72
Cn1ccc(C(=O)NCc2ccccc2CN2CCCCC2)cc1=O	-63.4
CC(NCCc1nccn1Cc1ccccc1)c1ccsc1 (centres undefined)	82.98
Fc1cccc(-n2cc(CN3CCCCC3CCn3ccnc3)cn2)c1 (centres undefined)	67.59
CCOCCCn1c(NC(=O)c2cc(C)no2)nc2ccccc21	-48.09
CN(Cc1cnc(N)nc1)CC1CCCN(CCc2ccc(Cl)cc2)C1 (centres undefined)	-42.11
CCOC(=O)N1CCN(C(=O)CCn2ccc3c(OC)cccc32)CC1	-55.78
CC(=O)c1ccc(NC(=O)C(NC(=O)Nc2ccccc2)C(C)C)cc1 (centres undefined)	-29.84
O=C(O)C1CCN(C(=O)CCn2ccc3cc(Br)ccc32)CC1	-107.6
CCC(CNC(=O)c1ccccn1)N1CCc2ccccc2C1 (centres undefined)	22.7
Cc1nnc(SC2CCc3ccccc3NC2=O)o1 (centres undefined)	-88.91
CCc1cnc(C)nc1NCCN1CCCCCC1	42.39
CN(CC1CCCN1C)c1nccc(C2CCCC2)n1 (centres undefined)	7.396
CCc1ccc2nc(NCC(O)CO)cc(C)c2c1 (centres undefined)	-100
CCOc1c(F)cccc1C(=O)N(CC)C(C)c1cccnc1 (centres undefined)	-44.59
Cc1ncsc1C(=O)NCCNc1ncccc1C#N	-35.74
O=C(NC1CCc2cc(Cl)ccc21)C1CCN(C(=O)C2CC2)CC1 (centres undefined)	-26.17
COc1ccc(F)c(CN2CCCC(O)(CNCC(C)(C)C)C2=O)c1 (centres undefined)	48.73
COc1nccnc1-c1cc(NC2CCCC2)nc2[nH]ccc12	19.53
CC[C@H](C)[C@H](NC(=O)c1cccc(-n2cnnn2)c1)C(=O)OC	-118.3
Cc1cc(C[S+]([O-])CC(=O)NCc2ccccc2)no1 (centres undefined)	-44.89
COc1cc(CNc2ccc(C)c(Cl)c2)ccc1OCC(N)=O	-61.06
CNC(=O)COc1ccc(-c2ccccc2)nc1	-42.95
FC1(F)CCNCC12CCN(c1cccnc1)C2.O=C(O)C(F)(F)F.O=C(O)C(F)(F)F (centres undefined)	64.81
Fc1ccc(C2(CNC3=NCCCN3)CCC2)cc1.I	-5.202
Cc1nccc(NCc2cncc3c2CCN(S(C)(=O)=O)C3)n1.Cl	-112.1
